Rows were chosen to be rich in hits. Some 21% of all compounds tested hit in one or more screens of this group.
Sm TGR inh: S. mansoni TGR enzyme inhibition; actives 3% (n = 360,000); purified TGR, DTNB reduction, TNB absorbance 405 nm; Q962Y6; Potency, µM (series often up to 114 µM), hits mostly inhibitors; note: nearly all actives have a fitted effect of over 60% in size
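First, TGR (20 nM dispensed) and NADPH were mixed with compound. Second, a 15 min room-temperature incubation followed. Third, further NADPH and then DTNB were added to start the reaction. Finally, TNB absorbance was monitored kinetically.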
Pf growth 96h: inhibits malaria parasite growth, 96 h; P. falciparum luciferase reporter growth, 96 h; Potency, µM (doses to about 28.7 µM), actives largely listed as inhibitors; actives 6.9% (n = 320,000)
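Parasite growth measured via integrated firefly luciferase reporter in P. falciparum. Infected erythrocytes at 2% hematocrit, 0.05% parasitemia final were treated 96 hours at 37 C under 5% CO2, and luminescence was read.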
Shiga inhibitor: blocks Shiga toxin action in Vero cells | inhibition, % at 38.7 µM | Vero cells, Shiga toxin protein synthesis inhibition reporter | actives 9.2% (n = 290,000); in the data active = inhibition mostly above about 28%, no sharp cut-off; inactive = mostly below about 43%
Pf growth 48h: inhibits P. falciparum growth in the first generation, 48 h | AID 504832 | P. falciparum luciferase growth in erythrocytes, 48 h | Potency, µM (series often up to 28.7 µM), actives largely listed as inhibitors | actives 5.9% (n = 310,000)
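Firefly luciferase activity from engineered P. falciparum reports growth; inhibitors lower the luminescent signal. Cultures contained 2% hematocrit erythrocytes at 0.1% final parasitemia.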
NS1 inh: blocks influenza NS1 protein function. Potency, µM (top dose mostly 46.1 µM). actives 0.4% (n = 270,000). AID 2326; calls by dose curve; note: actives are rising curves; nearly all actives have a fitted effect of over 50% in size
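A cell-based growth assay was used: compounds that relieve NS1-induced slow growth of budding yeast raise OD600. Assay medium was yeast nitrogen base with ammonium sulphate and -URA supplement, pH 6.0, with 2% galactose.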
CHX counter: counter-screen for Shiga toxin inhibitors: cycloheximide protein synthesis inhibition; cell reporter, cycloheximide protein synthesis inhibition counterscreen; max response, %; actives 12% (n = 300,000); AID 2314; in the data active = max response mostly above about 13%, no sharp cut-off; inactive = mostly below about 14%; note: read at 38.3 µM for the half of the compounds with a filed dose
Numbers stand for hits; . = inactive; ? = inconclusive; / = no result given; + = active, no number. Unless noted, calls come from the whole dose curve; as a rule, active = well fitted curve in the direction sought with a large enough effect; inconclusive = small, poorly fitted or top-dose-only effect, or another doubt; inactive = no such curve, though single readings can be large; an effect the other way counts as inactive or inconclusive.

SMILES | Sm TGR inh | Pf growth 96h | Shiga inhibitor | Pf growth 48h | NS1 inh | CHX counter
O=C(COC(=O)c1cccc(O)c1)c1ccccc1 | . | . | / | . | / | /
O=C(Nc1ccc(Cl)cn1)Nc1ccc(Cl)cn1 | . | ? | . | . | / | .
CCCN1C(=O)c2ccc(C(=O)Nc3nccs3)cc2C1=O | . | / | 65 | . | . | 11
O=C(C1=C(O)C(=O)N(c2nccs2)C1c1ccccc1)c1cc2ccccc2o1 (centres undefined) | 10µM | . | 59 | . | . | 44
COc1cc(C(=O)Nc2ccc(C(=O)NCC3CCCO3)cc2)cc(OC)c1OC (centres undefined) | . | ? | . | ? | . | .
CCC1(c2ccc(F)cc2)NC(=O)N(CC(=O)Nc2ccccc2Cl)C1=O (centres undefined) | . | ? | . | . | . | .
COc1ccc(-c2cc(OC)c3ccccc3n2)cc1 | . | . | + | . | . | .
Cc1cc(C)n2c(Nc3ccc4c(c3)OCCO4)c(-c3ccccc3)nc2n1 | . | ? | 52 | / | . | 46
COc1ccc(Cl)cc1NC(=O)CN(C)C1CCCCC1 | . | ? | . | ? | . | .
COc1cc2c(cc1O)CCN[C@@]21CS[C@H]2c3c(OC(C)=O)c(C)c4c(c3C(COC1=O)N1C2C2c3c(cc(C)c(OC)c3O)CC([C@@H]1O)N2C)OCO4 (some centres undefined) | / | 2.1µM | / | 0.0005µM | / | /
O=C(C1CCCO1)N1CCN(C(=S)Nc2ccc(F)c(Cl)c2)CC1 (centres undefined) | . | . | . | . | . | .
COc1ccccc1N1CCN(C(=O)CCn2nc(C)c(S(=O)(=O)N3CCCC3)c2C)CC1 | . | / | / | / | / | /
CCCOc1ccc(C(=O)OCC(=O)NCCc2ccc(OCC)c(OCC)c2)cc1OC | . | 13µM | . | ? | . | .
Cc1ccc(S(=O)(=O)N(C)C)cc1NC(=O)c1cc(C(C)(C)C)nn1Cc1ccccc1 | . | 7.38µM | . | ? | . | .
COc1ccccc1NC(=O)C1=C(C)Nc2nc(CCCO)nn2C1c1cccc(O)c1 (centres undefined) | . | / | / | / | / | /
COc1c(Cl)cnn(-c2ccc(Cl)c(Cl)c2)c1=O | . | . | . | ? | / | .
COC(=O)c1cccc(C23CC4(C2)[C@H](CN(C)[C@@H]4c2ccccc2)C3c2ccc(C(F)(F)F)cc2)c1 (some centres undefined) | . | ? | . | 9.28µM | . | .
CC(=O)Nc1ccc(NS(C)(=O)=O)cc1 | . | 4.7µM | . | / | . | .
O=C(/C=C/Nc1ccc(F)c(Cl)c1)c1ccco1 | . | / | 142 | . | . | 68
CCOC(=O)c1ccc(N/C=C\C(=O)c2cccc(OC)c2)cc1 | . | . | 95 | . | . | 48
COc1ccc(C2C(C(=O)OC3CCCCC3)=C(C)Nc3nnnn32)c(OC)c1OC (centres undefined) | . | . | . | 9.3µM | . | .
Cc1c(C(=O)Nc2cccc(C(F)(F)F)c2)sc2nc3n(c(=O)c12)CCC3 | . | / | / | / | / | /
O=S1(=O)CC(O)C(NCCO)C1 (centres undefined) | . | . | . | . | / | .
O=C(NCCO)/C(=C/c1ccc2c(c1)OCO2)NC(=O)c1ccc(Br)cc1 | . | . | 74 | . | . | 41
C#CCOCCOCCOCCNc1nc(N2CCN(C(=O)Cn3cc(CC(C)O)nn3)CC2)nc(N2CCN(C(=O)Cn3cc(CC(C)O)nn3)CC2)n1 (centres undefined) | . | . | . | . | . | .
SMILES | Sm TGR inh | Pf growth 96h | Shiga inhibitor | Pf growth 48h | NS1 inh | CHX counter
CCCCN(C)C(=S)Nc1ccc(Oc2ccccc2)cc1 | . | . | . | . | . | 22
COC(=O)c1ccc(Cl)cc1NC(=O)N(Cc1ccc(C)o1)C1CCN(C(C)=O)CC1 | . | / | / | / | / | /
Cn1c(-c2ccccn2)[n+](C)c2ccccc21 | . | . | . | . | . | .
COc1ccc(Nc2nc(N)nc(CSc3nc(C)cc(C)n3)n2)cc1 | . | . | 48.6 | . | . | 17.9
CCC(Cn1nnc2ccccc2c1=O)NC(=O)Nc1ccccc1OC (centres undefined) | . | / | / | / | / | /
COc1ccccc1NC(NC(=O)c1cccnc1)C(Cl)(Cl)Cl (centres undefined) | . | . | . | ? | / | .
CCn1cc(C(=O)O)c(=O)c2cc(F)c(N3CCN(C(=S)NC(=O)c4cccc(C)c4)CC3)cc21 | . | . | . | ? | . | .
CCOC(=O)N1CCC(N(C(=O)Nc2ccc(CC)cc2)C(C)CC)CC1 (centres undefined) | . | . | . | . | . | 13.6
CC(C)Oc1ccc(C(=O)N2CCN(C(=O)c3ccco3)CC2)cc1 | . | 10µM | . | . | . | .

From PubChem
